An excerpt weighted towards active compounds, which were near 9% of everything screened.
LMNA splice mod: LMNA splicing modulation; HeLa LMNA splicing GFP/RFP minigene ratio, 48 h; Potency, µM (highest dose often 46.1 µM), for the others: at the top dose ratio change, negative = inhibition, most hits filed as inhibitors; 200,000 tested, 0.01% active; AID 1487; active means well fitted inhibition curve with a large enough effect in the signal ratio, with a control signal flat, not every such curve was filed as active; inconclusive means small, poorly fitted or top-dose-only effect, or effect the other way, or a change in a side signal; the % refers to the signal ratio
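S3 HeLa cells stably expressing lamin A-EGFP splicing minigene plus DsRed2, 600 cells/well, 48 h compound exposure at 37C. Laser-scanning cytometry; analysed as GFP (500-530 nm)/RFP (575-640 nm) total intensity ratio; 0.5% DMSO vehicle.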
ALDH1A1 inh: blocks purified human ALDH1A1 activity; P00352; Purified ALDH1A1, NADH fluorescence, propionaldehyde substrate; Potency, µM (highest dose often 75.3 µM), for inactives: top-dose activity, negative = inhibition, hits mostly inhibitors; 220,000 tested, 7.3% active; active means well fitted inhibition curve with a large enough effect, not every such curve was filed as active; inconclusive means small, poorly fitted or top-dose-only effect, or another doubt; inactive means no such curve, though single readings can be large or run the other way;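 further: plate controls were no enzyme wells and a reference inhibitor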
Target sequence (P00352 whole entry, looked up): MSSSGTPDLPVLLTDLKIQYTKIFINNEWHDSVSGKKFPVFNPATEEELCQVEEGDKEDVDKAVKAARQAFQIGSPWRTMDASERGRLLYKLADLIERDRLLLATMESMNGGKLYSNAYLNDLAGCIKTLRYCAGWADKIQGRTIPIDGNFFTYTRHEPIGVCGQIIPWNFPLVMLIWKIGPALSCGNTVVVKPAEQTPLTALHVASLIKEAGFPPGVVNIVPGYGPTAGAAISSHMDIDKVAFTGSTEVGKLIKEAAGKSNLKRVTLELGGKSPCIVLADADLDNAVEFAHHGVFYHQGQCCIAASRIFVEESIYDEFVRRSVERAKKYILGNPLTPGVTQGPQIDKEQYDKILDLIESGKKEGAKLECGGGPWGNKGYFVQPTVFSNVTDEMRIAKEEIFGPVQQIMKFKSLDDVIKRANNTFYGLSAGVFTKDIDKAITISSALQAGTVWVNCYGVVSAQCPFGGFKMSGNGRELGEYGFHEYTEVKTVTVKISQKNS
KinaseGlo FLuc: Kinase-Glo luciferase inhibition (counter-screen). Potency, µM (top dose mostly 38.3 µM), without a hit: top-dose activity change, negative = inhibition, hits mostly inhibitors. AID 1379. 200,000 tested, 0.28% active. Kinase-Glo luciferase, ATP luminescence, 8 min. Q27757; further: nearly all actives have a fitted effect of over 60% in size
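Light output from Kinase-Glo luciferase with luciferin and 10 uM ATP in 50 mM imidazole pH 7.2, KCl, MgCl2, Tween 20, BSA; compound pin-delivered, 8-min ambient incubation, then luminescence read.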
HPGD block: HPGD (human) dehydrogenase inhibition | P15428 | purified HPGD, NADH fluorescence kinetic, PGE2 substrate | Potency, µM, for inactives: at the highest dose activity change, negative = inhibition, actives largely listed as inhibitors | 150,000 tested, 4.3% active | AID 894; active means well fitted inhibition curve with a large enough effect, not every such curve was filed as active; inconclusive means small, poorly fitted or top-dose-only effect, or another doubt; inactive means no such curve, though single readings can be large or run the other way
Target sequence (P15428 whole entry, looked up): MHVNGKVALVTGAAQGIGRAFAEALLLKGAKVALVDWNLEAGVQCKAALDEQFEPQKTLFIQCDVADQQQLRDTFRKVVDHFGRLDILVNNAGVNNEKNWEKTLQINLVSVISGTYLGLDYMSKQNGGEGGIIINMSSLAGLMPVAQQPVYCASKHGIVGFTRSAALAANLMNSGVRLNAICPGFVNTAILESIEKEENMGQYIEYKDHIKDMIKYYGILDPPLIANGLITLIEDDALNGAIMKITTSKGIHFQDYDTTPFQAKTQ
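20 nM HPGD preincubated 15 min at room temperature with compound in 50 mM Tris-HCl pH 8, 0.01% Tween 20. Started with 1 mM NAD+ and 30 uM prostaglandin E2; NADH fluorescence (360/450 nm) read 5 times over 30-s intervals, last minus first.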
IMPase Li cell: cell-permeable IMPase inhibitors with lithium potentiation; CHO-M1 cells, IP1 TR-FRET (IP-One), carbachol + lithium; Potency, µM (series often up to 59.4 µM), for the others: top-dose activity, negative = IMPase inhibition, most hits filed as inhibitors; 210,000 tested, 0.35% active;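 further: IP1 builds up when IMPase is blocked and the TR-FRET signal falls; plate controls were basal vehicle for no effect and high inhibitor control for full effect; nearly all actives have a fitted effect of over 50% in size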
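Concentration–response in CHO-M1 cells, lithium-potentiated; 30 min at 37C. IP1 detected by competitive TR-FRET after 10 min lysis at RT. Hill-fitted AC50.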
Numbers without * were called inactive; ? = inconclusive; . = no result shown; [ ] = dose if it differs, or a comment. Unless noted, the call rests on the fitted dose curve; in most records, active means well fitted curve in the direction sought with a large enough effect; inconclusive means small, poorly fitted or top-dose-only effect, or another doubt; inactive means no such curve, though single readings can be large; an effect the other way counts as inactive or inconclusive. Unless noted, on the % scale 0 is the no-effect control and ±100 the full control effect; potency means the concentration at half of the fitted maximal effect.

SMILES	LMNA splice mod	ALDH1A1 inh	KinaseGlo FLuc	HPGD block	IMPase Li cell
Cc1cccc(CNc2ccnc(-c3ccccc3Cl)n2)c1	?	-1%	.	.	7%
S=C1NC[C@H](c2ccccc2)N1CC1CCCCC1	.	-6%	.	.	1%
O=[N+]([O-])c1cccc(CNc2ccc3c(c2)CCC3)c1	5%	22µM*	-2%	-14%	12%
Cc1nc(-c2ccc(F)cc2)sc1CCNC(=O)C(=O)Nc1ccc2c(c1)OCO2	2%[46 µM]	.	.	.	.
Nc1ccccc1N=Nc1c(S(=O)(=O)O)cc2cc(S(=O)(=O)O)cc(O)c2c1O	.	8%[13.5 µM]	-11%[7.66 µM]	-6%	0%
CCn1c(CNc2ccc(F)cc2)nnc1SCC(=O)Nc1ccc(OC)cc1OC	1%	14µM*	.	.	.
COc1ccc(C(CC(=O)O)NC(=O)c2sc3ccccc3c2Cl)cc1 (centres undefined)	-4%	?	3%	?	5.6µM*
Cc1cc(C(=O)CCl)c(C)n1CCc1ccccc1	?	0.032µM*	2%	.	30%
CCOC(=O)c1ccc(NC(=O)CSc2nnnn2C2CCCCC2)cc1	-2%	11%	-3%	0%	0%
CCCC1Nc2ccc(C(=O)O)cc2C2C=CCC12 (centres undefined)	?	?	-2%	?	6%
Cc1cc(NC(=O)c2ccccc2-c2ccccc2)ccc1Br	?	4%	-2%	-12%	14%
COCCOC(=O)CSc1ncccc1-c1nc2cc(C)c(C)cc2[nH]1	10%[9.22 µM]	?	13µM*	.	2%
Cc1ccc2nc(C)c(C(=O)NN=C3CCN(C)CC3)n2c1	14%[46 µM]	7.9µM*	1%	.	1%
S=C(c1ccc2c(c1)OCO2)N1CCCCC1	-1%	-6%	0%	-26%	30%[38.3 µM]
O=C(CSc1nc2ccccc2c(=O)n1Cc1ccc(C(=O)NC2CC2)cc1)NCc1ccco1	?	-8%	-1%	2.8µM*	26%[38.3 µM]
COc1cccc(C(=O)NCC(=O)OCC(=O)Nc2ncc(Cl)cc2Cl)c1	-4%[9.22 µM]	1%	-4%	.	-8%
COc1ccccc1-c1nnc2n1N=C(C)CS2	3%	-4%	0%	-16%	-13%[38.3 µM]
COc1ccc(/C(C)=N/N=C(\C)c2ccc(OC)cc2OC)c(OC)c1	9%	13%	-2%	1%	-3%
Cc1cc2nnc(SC3CCCCN(C(=O)c4ccc(F)cc4)C3=O)n2c2ccccc12 (centres undefined)	-2%	18µM*	-7%	?	11%[38.3 µM]
CCN(CC)CCNC(=O)c1[nH]c2ccc(OCc3ccccc3)cc2c1C	.	?	0%	.	6%
CCOc1ccc(Br)cc1S(=O)(=O)Nc1ccc(Cl)c(S(=O)(=O)N(C)C)c1	?	0.35µM*	.	.	.
O=C1CCCC2=C1C(c1ccccc1O)C1=C(CCCC1=O)O2	-10%	13%	-4%	-20%	0%[38.3 µM]
CC(O)CNc1ccc(-c2nn(C)c(=O)c3ccccc23)cc1[N+](=O)[O-] (centres undefined)	.	7.9µM*	1%	.	8%
COc1ccc(OC)c2sc(N3CCN(C(=O)CCS(=O)(=O)c4ccc(F)cc4)CC3)nc12	13%[46 µM]	.	.	.	.
CCN(CC)C(=O)c1ccc(COc2ccccc2Cl)cc1	-8%	?	6%	0.35µM*	45%[38.3 µM]
SMILES	LMNA splice mod	ALDH1A1 inh	KinaseGlo FLuc	HPGD block	IMPase Li cell
CCSc1nc2cc(OC)c(OC)cc2c(=O)n1CC	0%	8.9µM*	-4%	-13%	45%[38.3 µM]
COc1cc(C(=O)/C=C/Nc2ccc(NC(C)=O)cc2)cc(OC)c1OC	?	-2%	-3%	28µM*	-8%
C=CC1=C(C)C2=Cc3c(C=C)c(C)c4[n]3[Sn+2][n]3c(c(C)c(CCC(=O)O)c3=CC3=NC(=C4)C(C)=C3CCC(=O)O)=CC1=N2	.	?	-28%	-19%	16%
O=C(N/N=C/c1ccccc1OCc1ccccc1)c1cccs1	?	?	-4%	-24%	10%
COCCNc1nc2nonc2nc1N(C)Cc1cccc2cnccc12	13%[46 µM]	5µM*	-4%	.	1%
COCCNC(=O)/C(C#N)=C/C(C)=C/c1ccccc1	?	7%	2%	-21%	6%
N.N.N.N.N.N.N.N.N.N.N.N.N.N.O.O.[Cl-].[Cl-].[Cl-].[Cl-].[Cl-].[Cl-].[Ru].[Ru].[Ru]	?	-6%	-11%	-9%	10%
Cc1cc([N+](=O)[O-])c(C)cc1-c1ccc(/C=N/NC(=O)Cn2nnnc2N)o1	-5%[9.22 µM]	15µM*	-1%	.	-7%
COC(=O)c1ccc(CNCC(=O)Nc2ccc(C(=O)OC)cc2)cc1	?	-5%	0%	28µM*	-4%
Cc1cccc(-n2ncc3c(N4CCCCCC4)ncnc32)c1	-23%[46 µM]	.	.	.	.
Cc1cc(C)cc(N(CC(=O)NCc2ccco2)S(=O)(=O)c2c(C)noc2C)c1	-11%	7%	17%	-6%	10%[38.3 µM]
CCOC(=O)/C=C/C(=O)OCC(=O)Nc1ccc(Cl)cn1	6%	?	-1%	-14%	-11%[38.3 µM]
CC(=O)Nc1ccc(/C=N/N2C(=O)NC(C)(c3ccc(OC(F)F)cc3)C2=O)cc1 (centres undefined)	?	3%	-1%	.	-7%
CCCCn1c(SCc2ccc(C(=O)OC)o2)nc2cc(S(N)(=O)=O)ccc21	?	25µM*	-3%	-25%	5%[38.3 µM]
CCCOc1ccc(C(=O)CCN2CCN(C(=O)OCC)CC2)cc1	.	0.71µM*	-1%	.	5%
CN(/C=C/C(=C\C=[N+](C)c1ccccc1)OCCCS(=O)(=O)[O-])c1ccccc1	.	32µM*	2%	.	-3%
Cc1ccc(/C=C/C(=O)Nc2cccnc2)o1	1%	10µM*	-2%	22µM*	3%
O=c1cc(N2CCc3ccccc3C2)[nH]c(=O)n1-c1ccccc1Cl	-9%	6.3µM*	2%	-15%	19%[38.3 µM]
CCN1/C(=C/c2ccc3cc(C)cc(C)c3[n+]2CC)Sc2cc(C)ccc21	?	20µM*	-20%	.	11µM*
O=C1C2C3C=CC(CC3)C2C(=O)N1/N=C/c1ccc(O)cc1 (centres undefined)	8%	?	-5%	28µM*	16%[38.3 µM]
CC(=O)c1ccc(Nc2cnn(C34CC5CC(CC(CC(=O)O)(C5)C3)C4)c(=O)c2Cl)cc1	.	6%	12%	.	-8%
Cn1ccnc1Sc1nc2ccccc2nc1NS(=O)(=O)c1ccccc1	-13%	-3%	2%	22µM*	?
COc1cccc(NC(=O)CCN2C(=O)c3ccc([N+](=O)[O-])cc3C2=O)c1	.	-5%	1%	.	0%
Cc1onc(-c2ccccc2)c1C(=O)NC(=S)Nc1sc2c(c1C#N)CCCC2	-19%	0.5µM*	1%	?	-11%
COc1cccc(Cn2c(=O)c(-c3cccc(F)c3)nc3cncnc32)c1	.	-7%	-3%	20µM*	3%
NNC(=O)c1ccc(N2CCCCCC2)c([N+](=O)[O-])c1	26%[46 µM]	1.6µM*	9%	.	-5%
CCOc1cccc(C(=O)NC2CCCCC2)c1	-16%	1%	5%	28µM*	-3%[38.3 µM]
CCOCCCNC(=O)c1c[nH]c2c(CC)cccc2c1=O	.	?	1%	.	7%

Bioassay records as filed in PubChem.
